Measurements reported in PubChem BioAssay (EPA / NIEHS).
Records with an inconclusive call do not appear. Active and inactive are the calls of the source. The calls were made as follows: active = hit-call score of the fitted dose curve at least 0.9, where 1 is the maximum; inconclusive = response in the unintended direction; inactive = score below 0.9.

Tests used:
[1] = tested on: frog Estrogen Receptor (ESR1), gene 398734; assay: ATG_frER1_XSP1: Attagene TRANS-FACTORIAL Multi-Species (XSP1) HepG2 Assay for frog Estrogen Receptor (ESR1) (AID 2283777)
Method in brief: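 Human hepatoma HepG2 cells carried transiently transfected multiplexed Gal4-driven reporters and were exposed to test chemicals for 24 hours. Transcripts were quantified by fluorescent RT-PCR with capillary electrophoresis, referenced to DMSO.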

[2] = tested on: zebrafish Estrogen Receptor (ESR2A), gene 317734; assay: ATG_zfER2a_XSP1: Attagene TRANS-FACTORIAL Multi-Species (XSP1) HepG2 Assay for zebrafish Estrogen Receptor (ESR2A) (AID 2283778)
Method in brief: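 Cells were transfected, dosed for 24 h, then total RNA was isolated. After oligo(dT) reverse transcription, reporter sequences were amplified, FAM-labelled by primer extension, digested with HpaI and sized by capillary electrophoresis; DMSO served as baseline.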

[3] = biological target: chicken Estrogen Receptor (ESR1), ESR1 (gene 396099) (UniProt P06212); assay: ATG_chERa_XSP1: Attagene TRANS-FACTORIAL Multi-Species (XSP1) HepG2 Assay for chicken Estrogen Receptor (ESR1) (AID 2283779)
Method in brief: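 Human liver HepG2, transient MRTU transfection (NR-Gal4 chimeras, GAL4-UAS reporters); 24 h compound exposure; 3 nM 6-alpha-fluorotestosterone in medium. Total RNA → RT-PCR → 6-FAM primer extension → HpaI → CE. Positive direction vs DMSO baseline.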

[4] = biological target: Estrogen receptor (Homo sapiens) (UniProt P03372); assay: ATG_hERa_XSP1: Attagene TRANS-FACTORIAL Multi-Species (XSP1) HepG2 Assay for human Estrogen Receptor (ESR1) (AID 2283780)
Method in brief: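 HepG2 cells transiently transfected with GAL4-UAS reporter units and chimeric NR-Gal4 constructs; 24 h after dosing, reporter mRNA quantified by RT-PCR and capillary electrophoresis. Medium contained 3 nM 6-alpha-fluorotestosterone; activity fitted as gain-of-signal versus DMSO.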

[5] = tested on: turtle Estrogen Receptor (ESR1), gene 101933533; assay: ATG_trERa_XSP1: Attagene TRANS-FACTORIAL Multi-Species (XSP1) HepG2 Assay for turtle Estrogen Receptor (ESR1) (AID 2283781)
Method in brief: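 Activity was taken as gain of reporter transcript over DMSO controls. HepG2 cells carrying GAL4-UAS-driven reporters were exposed for 24 h before RNA was extracted and reporter sequences were measured by fluorescence after capillary separation.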

[6] = biological target: Estrogen receptor beta (Homo sapiens) (UniProt Q92731); assay: ATG_hERb_XSP1: Attagene TRANS-FACTORIAL Multi-Species (XSP1) HepG2 Assay for human Estrogen Receptor (ESR2) (AID 2283788)
Method in brief: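 Measured endpoint is transcriptional gain of signal from a GAL4-UAS reporter controlled by chimeric ERβ in HepG2 liver cells. Exposure lasts 24 h alongside 3 nM 6-alpha-fluorotestosterone, with DMSO as negative control.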

[7] = ATG_M_06_XSP1: Attagene TRANS-FACTORIAL Multi-Species (XSP1) HepG2 Assay for M06 Transcription Factor (Internal Marker) (AID 2283790)
Method in brief: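 Transfected HepG2 multi-reporter system treated 24 h in the presence of 3 nM 6-alpha-fluorotestosterone. The M06 internal marker transcript was quantified by RT-PCR with capillary electrophoresis as a background control, and gain of signal was scored versus DMSO.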

[8] = ATG_M_61_XSP1: Attagene TRANS-FACTORIAL Multi-Species (XSP1) HepG2 Assay for M61 Transcription Factor (Internal Marker) (AID 2283797)
Method in brief: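 HepG2 cells transiently transfected with multiplexed GAL4-driven reporter units, dosed 24 h with 3 nM 6-alpha-fluorotestosterone present. Reporter mRNA quantified by RT-PCR, 6-FAM labelling, HpaI digestion and capillary electrophoresis; internal-marker background control, gain of signal versus DMSO.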

[9] = biological target: human Thyroid hormone Receptor beta (TRb), THRB (gene 7068) (UniProt P10828); assay: ATG_hTRb_XSP1: Attagene TRANS-FACTORIAL Multi-Species (XSP1) HepG2 Assay for human Thyroid hormone Receptor beta (TRb) (AID 2283808)
Method in brief: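 HepG2 cells transiently transfected with reporter units driving GAL4-UAS reporters for chimeric NR-Gal4 proteins; 24 h chemical exposure with 3 nM 6-alpha-fluorotestosterone present. Reporter mRNA quantified by RT-PCR and capillary electrophoresis, gain of signal versus DMSO.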

[10] = ATG_XTT_Cytotoxicity_XSP1: Cytotoxicity Assessment in the Attagene TRANS-FACTORIAL Multi-Species (XSP1) HepG2 Assay (AID 2283810)
Method in brief: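 XTT viability readout taken at 24 hours post-dosing in HepG2 liver cells co-treated with 3 nM 6-alpha-fluorotestosterone. Signal loss relative to DMSO controls reflects cytotoxicity.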

[11] = ATG_M_06_XSP2: Attagene TRANS-FACTORIAL Multi-Species (XSP2) HepG2 Assay for M06 Transcription Factor (Internal Marker) (AID 2283811);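 also: hits are increases in signal above the DMSO baseline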
Method in brief: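 HepG2, multiplexed reporter transfection; 24 h dosing; AR stimulated with 3 nM 6-alpha-fluorotestosterone + 1.5 nM norgestrel; RNA → RT-PCR → 6-FAM primer extension → HpaI → CE. Positive direction vs DMSO.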

[12] = ACEA_ER_AUC_viability: ACEA Biosciences xCELLigence Real-Time Cell Analysis on Estrogen Receptor Agonism for Viability (AID 2283782);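 also: continuous compound exposure with impedance area under curve over 80 h; hit means loss of impedance signal meaning reduced cell growth or viability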
Method in brief: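 T-47D; phenol red-free RPMI1640 + 10% CS-FBS; 8 conc., 1:4 serial, max 100 uM final, ≤0.5% DMSO; n = 2; continuous exposure; impedance monitored to 80 h post-dose; AUC vs DMSO.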

[13] = biological target: AR (gene 367) (UniProt P10275); assay: ACEA_AR_antagonist_80hr: ACEA Biosciences xCELLigence Real-Time Cell Analysis on Androgen Receptor Antagonism for Proliferation (AID 2283787);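 also: 22Rv1 human prostate cancer cells with growth followed by electrical impedance; hits lower the impedance growth signal relative to DMSO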
Method in brief: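 Growth-kinetic antagonist readout in 22Rv1 cells, taken 80 h after continuous compound exposure. Activity fitted as signal loss relative to DMSO negative control.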

Sequence of AR (gene 367) (P10275 whole entry, looked up): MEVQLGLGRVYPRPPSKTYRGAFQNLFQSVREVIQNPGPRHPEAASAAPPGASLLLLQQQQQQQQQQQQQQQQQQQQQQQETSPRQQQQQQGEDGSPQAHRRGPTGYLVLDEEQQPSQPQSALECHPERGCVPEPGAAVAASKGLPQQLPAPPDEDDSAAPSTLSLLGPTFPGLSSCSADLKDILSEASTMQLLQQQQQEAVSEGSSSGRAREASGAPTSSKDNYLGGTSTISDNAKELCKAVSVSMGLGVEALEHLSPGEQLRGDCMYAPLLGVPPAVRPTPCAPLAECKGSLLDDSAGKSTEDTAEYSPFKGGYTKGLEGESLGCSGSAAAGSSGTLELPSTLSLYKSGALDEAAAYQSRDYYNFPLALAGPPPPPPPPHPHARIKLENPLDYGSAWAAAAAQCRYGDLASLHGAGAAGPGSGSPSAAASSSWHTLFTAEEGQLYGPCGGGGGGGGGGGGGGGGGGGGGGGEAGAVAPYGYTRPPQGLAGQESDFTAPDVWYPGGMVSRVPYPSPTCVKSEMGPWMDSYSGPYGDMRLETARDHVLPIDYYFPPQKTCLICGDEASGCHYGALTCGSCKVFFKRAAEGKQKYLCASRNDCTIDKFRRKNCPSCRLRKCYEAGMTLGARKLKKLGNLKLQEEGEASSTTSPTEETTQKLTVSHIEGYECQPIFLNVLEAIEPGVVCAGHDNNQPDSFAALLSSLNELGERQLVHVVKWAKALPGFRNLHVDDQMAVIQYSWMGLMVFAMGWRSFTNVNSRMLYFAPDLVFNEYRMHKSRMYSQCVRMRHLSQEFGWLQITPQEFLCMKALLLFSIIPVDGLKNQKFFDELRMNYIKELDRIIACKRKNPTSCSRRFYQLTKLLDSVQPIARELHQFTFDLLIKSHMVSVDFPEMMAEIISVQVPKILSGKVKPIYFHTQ
Sequence of Estrogen receptor (Homo sapiens) (P03372 whole entry, looked up, the tested form may be a part): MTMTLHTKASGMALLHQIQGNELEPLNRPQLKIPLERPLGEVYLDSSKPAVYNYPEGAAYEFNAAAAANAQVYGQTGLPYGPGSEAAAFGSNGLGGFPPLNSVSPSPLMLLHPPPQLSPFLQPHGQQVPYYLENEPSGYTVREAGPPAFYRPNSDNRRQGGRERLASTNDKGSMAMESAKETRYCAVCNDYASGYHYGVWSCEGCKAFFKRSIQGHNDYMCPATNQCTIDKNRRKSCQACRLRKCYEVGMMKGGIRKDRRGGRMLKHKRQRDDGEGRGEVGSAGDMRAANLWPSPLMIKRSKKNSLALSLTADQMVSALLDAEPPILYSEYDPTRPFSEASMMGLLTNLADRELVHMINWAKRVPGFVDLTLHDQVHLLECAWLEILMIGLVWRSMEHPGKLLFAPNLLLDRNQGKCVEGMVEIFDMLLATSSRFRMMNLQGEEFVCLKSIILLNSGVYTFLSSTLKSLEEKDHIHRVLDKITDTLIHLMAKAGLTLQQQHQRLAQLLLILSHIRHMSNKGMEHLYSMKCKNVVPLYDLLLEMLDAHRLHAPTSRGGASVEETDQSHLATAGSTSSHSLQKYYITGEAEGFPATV
Sequence of chicken Estrogen Receptor (ESR1), ESR1 (gene 396099) (P06212 whole entry, looked up, the tested form may be a part): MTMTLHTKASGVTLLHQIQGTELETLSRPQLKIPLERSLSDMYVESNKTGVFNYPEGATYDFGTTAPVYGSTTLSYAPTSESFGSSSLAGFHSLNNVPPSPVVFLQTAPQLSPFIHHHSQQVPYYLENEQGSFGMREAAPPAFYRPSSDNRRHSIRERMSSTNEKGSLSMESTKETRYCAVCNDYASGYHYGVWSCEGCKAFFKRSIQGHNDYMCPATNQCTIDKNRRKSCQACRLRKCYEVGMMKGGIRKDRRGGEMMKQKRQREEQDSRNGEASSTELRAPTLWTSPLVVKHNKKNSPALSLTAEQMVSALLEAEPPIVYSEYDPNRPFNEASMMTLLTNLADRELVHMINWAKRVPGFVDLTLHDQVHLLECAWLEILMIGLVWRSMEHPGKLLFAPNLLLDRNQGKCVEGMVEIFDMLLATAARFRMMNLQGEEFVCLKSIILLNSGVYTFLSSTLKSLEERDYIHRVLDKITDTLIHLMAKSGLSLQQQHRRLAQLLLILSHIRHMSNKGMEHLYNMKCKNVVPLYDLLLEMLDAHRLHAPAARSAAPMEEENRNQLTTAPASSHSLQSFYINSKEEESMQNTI
Sequence of human Thyroid hormone Receptor beta (TRb), THRB (gene 7068) (P10828 whole entry, looked up, the tested form may be a part): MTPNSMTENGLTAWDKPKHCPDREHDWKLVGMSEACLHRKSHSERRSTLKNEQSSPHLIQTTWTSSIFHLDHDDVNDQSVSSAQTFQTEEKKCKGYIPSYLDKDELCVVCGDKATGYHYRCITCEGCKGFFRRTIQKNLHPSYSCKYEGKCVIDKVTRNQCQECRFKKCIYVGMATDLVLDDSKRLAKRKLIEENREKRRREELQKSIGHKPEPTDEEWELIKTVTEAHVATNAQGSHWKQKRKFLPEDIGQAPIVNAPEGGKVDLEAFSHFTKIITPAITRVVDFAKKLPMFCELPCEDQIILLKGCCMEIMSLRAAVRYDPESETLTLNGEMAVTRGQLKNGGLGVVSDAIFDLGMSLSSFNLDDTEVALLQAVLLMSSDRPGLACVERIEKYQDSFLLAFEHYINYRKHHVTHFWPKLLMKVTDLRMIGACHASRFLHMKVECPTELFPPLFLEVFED
Sequence of Estrogen receptor beta (Homo sapiens) (Q92731 whole entry, looked up, the tested form may be a part): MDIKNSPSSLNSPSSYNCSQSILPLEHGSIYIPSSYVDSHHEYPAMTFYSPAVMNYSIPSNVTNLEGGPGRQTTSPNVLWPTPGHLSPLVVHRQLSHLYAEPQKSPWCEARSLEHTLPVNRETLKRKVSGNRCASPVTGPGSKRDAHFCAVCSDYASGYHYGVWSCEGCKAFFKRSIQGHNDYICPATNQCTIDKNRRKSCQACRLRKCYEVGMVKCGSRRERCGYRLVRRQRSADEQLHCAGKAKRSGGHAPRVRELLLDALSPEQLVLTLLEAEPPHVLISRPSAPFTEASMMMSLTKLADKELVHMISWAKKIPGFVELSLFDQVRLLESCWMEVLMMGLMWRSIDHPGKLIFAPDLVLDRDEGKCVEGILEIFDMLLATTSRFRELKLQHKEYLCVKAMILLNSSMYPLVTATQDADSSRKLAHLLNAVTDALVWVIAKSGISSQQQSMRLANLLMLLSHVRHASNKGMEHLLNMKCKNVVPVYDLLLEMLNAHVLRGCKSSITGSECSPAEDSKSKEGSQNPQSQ

Q: For `CN(CCOc1ccc(CC2SC(=O)NC2=O)cc1)c1ccccn1` (stereo unspecified), which AC50 [1] is on record?
A: 0.0666 µM (active)

Q: And the outcome [2]?
A: inactive

Q: What about the AC50 [3] of the same molecule?
A: 0.0353 µM (active)

Q: And the outcome [4]?
A: inactive

Q: What about the AC50 [5] of the same molecule?
A: 0.0372 µM (active)

Q: What about the outcome [6] of the same molecule?
A: inactive

Q: What about the outcome [7] of the same molecule?
A: inactive

Q: And the outcome [8]?
A: inactive

Q: What about the outcome [9] of the same molecule?
A: inactive

Q: And the outcome [10]?
A: inactive

Q: And the outcome [11]?
A: inactive

Q: Which outcome [12] does the source give for `CC(=O)OCC=Cc1ccccc1` here?
A: inactive

Q: For `O=C(Cl)c1cccc(C(=O)Cl)c1`, which outcome [12] is on record?
A: inactive

Q: For `CC(=O)Nc1ccc(C)cc1C`, which outcome [12] is on record?
A: inactive

Q: For `CCCCCCCCCCCCN`, which AC50 [12] is on record?
A: 66.3 µM (active)

Q: Which AC50 [12] does the source give for `C=CC(=O)OCCOCCOCC` here?
A: 81.2 µM (active)

Q: With `CC(C)C1CCC(O)CC1` (stereo unspecified) as the molecule, how does the outcome [12] read?
A: inactive

Q: For `O=c1[nH]nnc2ccccc12`, which outcome [12] is on record?
A: inactive

Q: Which AC50 [12] does the source give for `CCCC/C=C\CCCCCCCCCC=O` here?
A: 91.2 µM (active)

Q: For `CC(CC(C)(C)C)CC(C)(C)CC(C)(C)C` (stereo unspecified), which outcome [12] is on record?
A: inactive

Q: Which AC50 [12] does the source give for `CC(C)C[C@H]1C(=O)N2CCC[C@H]2[C@]2(O)O[C@](NC(=O)[C@@H]3C=C4c5cccc6[nH]c(Br)c(c56)C[C@H]4N(C)C3)(C(C)C)C(=O)N12` here?
A: 4.31 µM (active)

Q: Which outcome [12] does the source give for `CC1=CC(=O)NS(=O)(=O)O1` here?
A: inactive

Q: Which outcome [12] does the source give for `Nc1ccc(S(=O)(=O)O)c(N)c1` here?
A: inactive

Q: Which outcome [12] does the source give for `CC(=O)OCc1ccc2c(c1)OCO2` here?
A: inactive

Q: For `CC(=O)[O][Al][O]C(C)=O`, which AC50 [12] is on record?
A: 9.92 µM (active)

Q: With `NCCOCCO` as the molecule, how does the outcome [12] read?
A: inactive

Q: For `CCCCCCC#CC(=O)OC`, which outcome [12] is on record?
A: inactive

Q: For `COc1cc(C=O)ccc1OC(=O)C(C)C`, which outcome [12] is on record?
A: inactive

Q: With `CC1(C)C(=O)N(Br)C(=O)N1Cl` as the molecule, how does the outcome [12] read?
A: inactive

Q: Which outcome [12] does the source give for `CN(C)CCOCCN(C)C` here?
A: inactive

Q: With `CC(=O)/C=C/C1=C(C)CCCC1(C)C` as the molecule, how does the AC50 [12] read?
A: 9.92 µM (active)

Q: Which outcome [12] does the source give for `CSc1nc(NC2CC2)nc(NC(C)(C)C)n1` here?
A: inactive

Q: Which AC50 [12] does the source give for `CCCCCCCCCCCCCCCC(=O)O` here?
A: 84.3 µM (active)

Q: With `CCCCCC=CCC(=O)OC` as the molecule, how does the outcome [12] read?
A: inactive

Q: Which outcome [12] does the source give for `CO[Si](C)(OC)c1ccccc1` here?
A: inactive

Q: With `CC(C)=CCC[C@](C)(O)[C@@H]1CC=C(C)CC1` as the molecule, how does the AC50 [12] read?
A: 84.5 µM (active)

Q: Which outcome [12] does the source give for `Clc1ccc(Cl)c(Cl)c1Cl` here?
A: inactive

Q: Which outcome [12] does the source give for `CCCCCCCCCCCCCCCCCC(=O)OCC(CC)CCCC` (stereo unspecified) here?
A: inactive

Q: For `CCCCCC(=O)OCCc1ccccc1`, which AC50 [12] is on record?
A: 78.9 µM (active)

Q: Which outcome [12] does the source give for `COc1cccc(OC)c1` here?
A: inactive

Q: Which AC50 [12] does the source give for `C=CCOC(=O)CCC1CCCCC1` here?
A: 75.5 µM (active)

Q: For `CCCCC(CC)COCCC#N` (stereo unspecified), which outcome [12] is on record?
A: inactive

Q: Which outcome [12] does the source give for `CC(C)(C)NC(N)=O` here?
A: inactive

Q: For `CC(=O)Nc1ccccc1O`, which outcome [12] is on record?
A: inactive

Q: With `CC1(C)[C@@H]2CC[C@@]1(C)[C@H](O)C2` as the molecule, how does the outcome [12] read?
A: inactive

Q: With `CCCCNC(=O)NS(=O)(=O)c1ccc(C)cc1` as the molecule, how does the outcome [12] read?
A: inactive

Q: Which AC50 [12] does the source give for `CCCCCCCCCCCCCCCC(=O)OC[C@H](O)[C@H]1OC(=O)C(O)=C1O` here?
A: 39.2 µM (active)

Q: And the AC50 [13]?
A: 7.84 µM (active)

Q: For `O=C(O)CCCCCCCC(=O)O`, which outcome [12] is on record?
A: inactive

Q: For `O=C[C@@H](O)[C@H](O)[C@H](O)CO`, which outcome [12] is on record?
A: inactive

Q: And the outcome [13]?
A: inactive
